In PubChem BioAssay AID434961 (Broad Institute, 2010):
Screen size: about 7,700 compounds; about 15 (0.2%) were called active. Inconclusive results (about 6%) are left out.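 How the source made its calls: active means more than half of replicate wells with inhibition above about 18% (limit read from the data, passing the limit was not always enough); inconclusive means exactly half of replicate wells above that limit; inactive means fewer than half of replicates above it.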 Only a selection was taken, and actives are over-represented in it overall.

biological target: Regulator of chromosome condensation (Homo sapiens) + GTP-binding nuclear protein Ran (Homo sapiens) + Importin subunit beta-1 (Homo sapiens) (UniProt P18754+P62826+Q14974); assay: RanGTP/importin-beta interaction disruptors – biochemical, CFP-Ran/YFP-importin-beta FRET, RCC1, cell-free, primary screen (AID 434961); details: stronger effect = higher value, concentration not given here;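 further: 0% = DMSO wells and 100% inhibition = RanGDP control wells on each plate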

inhibition, inactive:
C[C@@H]1CN([C@@H](C)CO)C(=O)c2cc(NC(=O)c3ccncc3)ccc2O[C@H]1CN(C)C(=O)Nc1ccccc1 4.49%
CNC[C@@H]1OCCCC[C@@H](C)Oc2ccc(N)cc2C(=O)N([C@H](C)CO)C[C@H]1C 0.828%
C[C@@H]1CCCCO[C@H](CN(C)C(=O)Nc2ccccc2)[C@@H](C)CN([C@@H](C)CO)C(=O)c2cc(NC(=O)CCCN(C)C)ccc2O1 -3.05%
COC(=O)N(C)C[C@@H]1OCc2cn(nn2)CCCC(=O)N([C@@H](C)CO)C[C@@H]1C 2.64%
C[C@@H]1CN([C@@H](C)CO)C(=O)Cc2cc(NC(=O)Nc3ccc(C(F)(F)F)cc3)ccc2O[C@@H]1CN(C)C(=O)NC1CCCCC1 1.62%
Cc1noc(C)c1S(=O)(=O)N(C)C[C@@H]1Oc2ccc(NC(=O)C3CCCCC3)cc2CC(=O)N([C@@H](C)CO)C[C@@H]1C -3.61%
COc1ccc(S(=O)(=O)Nc2ccc3c(c2)CC(=O)N([C@H](C)CO)C[C@H](C)[C@H](CN(C)S(=O)(=O)c2cn(C)cn2)O3)cc1 5.44%
Cc1cc(C(=O)Nc2cccc3c2O[C@@H](CN(C)CC2CC2)[C@@H](C)CN([C@@H](C)CO)C3=O)n(C)n1 -1.14%
COc1ccc(CN(C)C[C@H]2Oc3c(NC(=O)Nc4c(C)noc4C)cccc3C(=O)N([C@H](C)CO)C[C@@H]2C)cc1 0.675%
C[C@@H]1CN([C@H](C)CO)C(=O)Cc2cc(NC(=O)C3CC3)ccc2O[C@H]1CN(C)C -6.15%
C[C@@H]1CCCCO[C@H](CN(C)C)[C@@H](C)CN([C@H](C)CO)C(=O)c2cc(NC(=O)Cc3ccccc3)ccc2O1 -1.13%
CC(C)NC(=O)N(C)C[C@@H]1Oc2c(NC(=O)C3CCOCC3)cccc2C(=O)N([C@H](C)CO)C[C@H]1C -0.0599%
COc1ccccc1CN(C)C[C@H]1OCc2cn(nn2)CCCC(=O)N([C@H](C)CO)C[C@H]1C 3.38%
COc1ccc(S(=O)(=O)N(C)C[C@H]2Oc3ccc(NC(=O)Nc4ccc(C(F)(F)F)cc4)cc3CC(=O)N([C@@H](C)CO)C[C@@H]2C)cc1 3.32%
COc1ccc(NC(=O)Nc2ccc3c(c2)C(=O)N([C@@H](C)CO)C[C@H](C)[C@@H](CN(C)S(=O)(=O)c2cn(C)cn2)O3)cc1 1.4%
